esBAF inh: Bmi1 luciferase reporter increase in mESCs, primary screen, esBAF inhibitor project, mouse ES cells, Bmi1 luciferase knock-in, single point; reporter increase, % at 12.5 µM; actives 2% (n = 350,000); 24 h; 100% = twice the neutral-well signal; in the data active = activation above about 40%; inconclusive = no clear call, values can overlap the other calls;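 note: a rise in the Bmi1 reporter signal indicates esBAF inhibition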
C2C12 statin: suppressors of statin myotoxicity in C2C12 myotubes, primary screen, cell-based, single point, plate reader; C2C12 myotubes + simvastatin, ATP luminescence, 48 h; scaled: DMSO 0, geranylgeraniol control 100; rescue of ATP level, % at 7.49 µM; actives 0.78% (n = 330,000); AID 602340, 2012;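 active = mean ATP rescue above about 67%, or every replicate alone reaching that limit, limit read from the data, passing the limit was not always enough; inconclusive = no clear call, values can overlap the other calls; inactive = mean under the limit and some replicate under it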;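 note: myotubes were challenged with 10 µM simvastatin during compound exposure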
EBV LMP1 NFkB: EBV LMP1-driven NF-kappaB luciferase reporter inhibitors, primary screen, cell-based, luminescence, single point. inhibition, % at 12.5 µM. AID 504558, 2011. LMP1-induced NF-kappaB luciferase reporter cells. actives 0.69% (n = 350,000); in the data active = inhibition above about 41%; inconclusive = no clear call, values can overlap the other calls
MITF TRPM1 HTS: activators of MITF-driven TRPM1 promoter reporter, primary screen, cell-based, SK-MEL-5, luciferase, single point; actives 0.75% (n = 300,000); AID 588334, 2011; SK-MEL-5 TRPM1-promoter luciferase, 24 h; % of positive control, neutral wells = 0; activation, % at 12.5 µM;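 active = mean activation of at least 80% with every replicate also reaching 80%; inconclusive = mean reaches 80% but some replicate falls short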
MITF TRPM1 inh: inhibitors of MITF-dependent TRPM1 promoter reporter, primary screen, cell-based, SK-MEL-5, single point, luciferase; actives 0.83% (n = 330,000); inhibition, % at 12.5 µM; AID 488899, 2010; SK-MEL-5 TRPM1 promoter luciferase, 24 h;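 active = mean inhibition across replicates of 60% or more, whatever share of single replicates reaches that level; inconclusive = some that reach 60%, reason not given; inactive = mean inhibition across replicates below 60%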
Wnt bcat act: Wnt/beta-catenin pathway activators, primary screen, cell-based, plate reader, single point | Wnt/beta-catenin reporter cell assay, activator | activation, % at 9.35 µM | actives 1.2% (n = 300,000) | AID 743398, 2014; in the data active = activation above about 30%, passing the limit was not always enough; inconclusive = no clear call, values can overlap the other calls
Each line names hits and unclear results; the compound was inactive in the other large screens. Hits are enriched below; roughly 4% of the tested compounds scored in any of these assays.

CN(C)/C=N/c1cnc(C(=O)c2ccc(Cl)cc2)n1C	esBAF inh 45, MITF TRPM1 HTS inconclusive (no result: Wnt bcat act)
Fc1ccccc1-c1cc2ccccc2cn1	esBAF inh 61, Wnt bcat act 36
Cc1c(C(=O)NCc2ccc3c(c2)OCO3)sc(=O)n1Cc1cccc(F)c1	none (no result: EBV LMP1 NFkB, MITF TRPM1 HTS, MITF TRPM1 inh)
O=[N+]([O-])c1ccccc1N=Nc1c(O)[nH]c2ccc(F)cc12	Wnt bcat act 31 (no result: esBAF inh, C2C12 statin)
Cn1cc(Br)c(C(=O)NC(=S)N2CCN(c3ccccn3)CC2)n1	none (no result: esBAF inh, C2C12 statin)
COCCCNC(=S)N/N=C/c1ccccc1O	esBAF inh 49 (no result: MITF TRPM1 HTS)
CCC(C)(C)c1ccc(OCCCC[n+]2ccccc2)c(C(C)(C)CC)c1	MITF TRPM1 inh 100 (no result: esBAF inh, C2C12 statin)
COc1ccc(N2C(=O)CSC23C(=O)N2c4c(cccc43)C(C)=CC2(C)C)cc1 (stereo unspecified)	none
Cc1c(Cl)ccc2sc(NC(=O)c3ccco3)nc12	esBAF inh 64, Wnt bcat act inconclusive (no result: MITF TRPM1 HTS, MITF TRPM1 inh)
COC(=O)c1ccc(CSc2nc(N3CCOCC3)c3c(c2C#N)CC(C)(C)OC3)o1	C2C12 statin 81 (no result: MITF TRPM1 HTS, Wnt bcat act)
O=C(COC(=O)Cn1nnc(-c2ccccc2)n1)Nc1ccccc1Br	C2C12 statin 100 (no result: esBAF inh)
O=C(/C=C/c1cccc(Cl)c1)Nn1c(-c2cccs2)nc2ccccc2c1=O	none
O=C(Cc1ccc(Cl)cc1)Nc1ccc(NC(=O)c2cccs2)cc1	none (no result: esBAF inh, C2C12 statin)
CC(C)(C)NC(=O)c1ccc2c(c1)C(=O)N(C1CCCCC1)C2=O	esBAF inh 43
Cc1ccc(C2CC2C(=O)NNC(=S)Nc2cccc(Cl)c2)cc1 (stereo unspecified)	C2C12 statin 81
COc1ccccc1NC(=O)Nc1nc(C(N)CC(C)C)cs1 (stereo unspecified)	none (no result: EBV LMP1 NFkB, MITF TRPM1 HTS, MITF TRPM1 inh)
CCc1ccn2cc(-c3cc(-c4ccccc4)no3)nc2c1	EBV LMP1 NFkB 70, MITF TRPM1 inh 78 (no result: MITF TRPM1 HTS)
O=C(COC(=O)/C=C/C(=O)OCC(=O)NC12CC3CC(CC(C3)C1)C2)NC12CC3CC(CC(C3)C1)C2	MITF TRPM1 inh 76.0
Cc1ccc2nc(COc3ccc(Cl)cc3)cc(=O)n2c1	none (no result: esBAF inh, C2C12 statin)
O=C1c2ccccc2C(=O)c2c(/C=C/N3CCCCC3)ccnc21	MITF TRPM1 inh 95 (no result: esBAF inh, C2C12 statin)
Cc1ccc(-c2nn(-c3ccccc3)cc2CO)o1	esBAF inh 46.2 (no result: Wnt bcat act)
C=CCn1cccc(C(=O)Nc2ccc(F)cc2)c1=O	esBAF inh 67.2
CC1=C([N+](=O)[O-])C(c2cccc(Br)c2)C2=C(N1)c1ccccc1C2=O (stereo unspecified)	MITF TRPM1 inh 60.9 (no result: esBAF inh, C2C12 statin, MITF TRPM1 HTS)
CC(C)CC#Cc1cnc2c(c1)C(=O)N([C@H](C)CO)C[C@H](C)[C@@H](CN(C)Cc1ccccn1)O2	none (no result: EBV LMP1 NFkB, MITF TRPM1 HTS, MITF TRPM1 inh, Wnt bcat act)
COc1ccc2oc(C(=O)NCCC(C)C)c(C)c2c1	MITF TRPM1 HTS inconclusive
O=C1C=CC(O)(c2cc(=O)c3c(O)cc(O)cc3o2)C=C1	MITF TRPM1 inh 80
CCSc1nc2ccccc2[nH]1	none (no result: Wnt bcat act)
CC1Cc2cc(/C(O)=C3/C(=O)C(=O)N(CCCn4ccnc4)C3c3cccc([N+](=O)[O-])c3)ccc2O1 (stereo unspecified)	none
CCOC(=O)COc1ccc(/C=C/[N+](=O)[O-])c(OCC(=O)OCC)c1	MITF TRPM1 inh 92 (no result: esBAF inh, C2C12 statin, Wnt bcat act)
CN(C)CCN(Cc1ccc(Cl)cc1)c1ccccn1	EBV LMP1 NFkB 52
O=C(CSc1ncc(-c2ccccc2)[nH]1)Nc1ccccc1	none
CCCN(CC(=O)Nc1ccccc1C)C(=O)COc1c(C)cccc1C	none
Cc1nc2c(O)c3c(c(O)c2nc1C)C1C=CC3CC1	EBV LMP1 NFkB 68, MITF TRPM1 inh 63 (no result: esBAF inh, C2C12 statin)
O=C(NC1CCCC1)c1cc(-c2ccc(Cl)cc2Cl)on1	MITF TRPM1 HTS 97
C/C(=N\Nc1nc2ccccc2[nH]1)c1ccccn1	EBV LMP1 NFkB 93
O=C(NNC(=O)c1ccccc1OCc1ccccc1)c1ccccc1F	esBAF inh 60
Cc1cccc(NC(=O)CNC(=O)C(NC(=O)Cc2ccccc2)C(C)C)c1C (stereo unspecified)	none (no result: MITF TRPM1 HTS, MITF TRPM1 inh)

Screens as filed in PubChem.
